Results from ChEMBL document CHEMBL3988442, “University of Dundee, Small-Polar-MMV Screening Library” (2021).
About 13,000 (27%) of roughly 48,000 compounds showed an effect of 50% or more. The list shows a part of the results.

The compounds below were run on Wolbachia pipientis (assay: Anti-Wolbachia Cell-Based Screen). Conditions: 5 µM.
Type: functional
Design: scale not given: in the data most compounds retested in dose-response had high values

First: CCOc1cc(C)c(-c2cc(N)[nH]n2)cc1OCC
Second: CCOc1ccc(Br)cc1-c1cc(N)[nH]n1.Cl
The “Percent Effect” value of the first is lower: 103.8% for the first, 161.1% for the second.

Compared with CCOc1ccccc1-c1cc(N)[nH]n1.Cl, CCOc1ccccc1-c1cc2c(cc1C(N)=O)OCO2 is lower in “Percent Effect” value: 107% for the first, -7.69% for the second.

Going from COc1ccc(Br)cc1CC(=O)Nc1cc(C)n[nH]1 to Cc1cc(NC(N)=O)ccc1OCC(F)(F)F, the “Percent Effect” value rises from -11.39% to 6.991%.

Compared with CCOc1ccccc1-c1noc(CN2CCN(CCOC)CC2)n1, Cc1ccc(C)c(CN2CCCn3nc(CNS(C)(=O)=O)cc3C2)c1 is lower in “Percent Effect” value: 9.475% for the first, -10.08% for the second.

Going from c1ccc2c(c1)CN(c1ncnc3c1CCNC3)CCO2 to O=C(c1cccs1)N1CCCn2cnc(COCC3CC3)c2C1, the “Percent Effect” value rises from -28.26% to 6.591%.

First: CC(=O)N(C)Cc1ncn2c1CN(C(=O)C1CCCO1)CCC2 (stereo not given)
Second: CC(C)N(C)Cc1ncn2c1CN(C(=O)C1CCCO1)CCC2 (stereo not given)
The “Percent Effect” value of the first is higher: 106.4% for the first, 102% for the second.

First: CC(=O)N(C)Cc1ncn2c1CN(C(=O)CC1CC1)CCC2
Second: CS(=O)(=O)NCc1ncn2c1CN(C(=O)CC1CCCC1)CCC2
The “Percent Effect” value of the first is higher: 104.9% for the first, -15.27% for the second.

Compared with CS(=O)(=O)NCc1ncn2c1CN(C(=O)C1CCCO1)CCC2 (stereo not given), CC(C)CC(=O)N1CCCn2cnc(CNS(C)(=O)=O)c2C1 is higher in “Percent Effect” value: 106.6% for the first, 117% for the second.

First: CN(C)C(=O)NCc1ncn2c1CN(S(C)(=O)=O)CCC2
Second: CC(C)N(C)Cc1ncn2c1CN(CC(=O)N(C)C)CCC2
The “Percent Effect” value of the first is higher: 2.726% for the first, -4.555% for the second.

Going from Cc1ccsc1C(=O)N1CCn2cnc(COCC3CC3)c2C1 to CC(C)N(C)Cc1nnc2n1CCCN(C(=O)C1CCCO1)C2 (stereo not given), the “Percent Effect” value falls from 0.0867% to -11.05%.

First: CSCCc1c(-c2ccccc2)ncn1CCNc1cccnc1
Second: CC(c1ccccn1)N(C)Cc1cccc(C(=O)Nc2nccn2C)c1 (stereo not given)
The “Percent Effect” value of the first is lower: -1.445% for the first, 66.38% for the second.

Going from COC(=O)C1CN(CC(=O)Nc2ccccc2Cl)c2ccccc21 (stereo not given) to COC(=O)c1cccc(CN(C)C(C)c2ccccn2)c1 (stereo not given), the “Percent Effect” value rises from 8.149% to 109%.

Going from Cc1ccc(NC(C)C(=O)NCc2cccs2)cc1Cl (stereo not given) to Cc1ccc(C(=O)NCCNC(=O)N(C)C(C)c2ccccn2)cc1 (stereo not given), the “Percent Effect” value rises from -17.21% to -4.194%.

Going from COCC(C)(C)NC(=O)CC(c1ccccc1)C(F)(F)F (stereo not given) to Cc1cnc(NC(=O)c2cccc(CN(C)Cc3ncccc3C)c2)s1, the “Percent Effect” value falls from 0.4415% to 0.1885%.

Going from CC(c1ccco1)N(C)Cc1cccc(C(=O)Nc2nccn2C)c1 (stereo not given) to COc1cc(CN(C)C(C)c2ccccn2)cc2c1OCO2 (stereo not given), the “Percent Effect” value falls from 19.16% to -21.63%.
